Measurements reported in the supplement of paper PMC9433436.
± gives the standard deviation of the averaged measurements. In all, about 4,100 sequences were measured (“relative kcat/Km (krel) vs genomic leader AAAGAU”: median about 1.7, highest 2% from about 6.5 on). This is one part of a sample in which the highest values are shown more often than they occur.

Target: T1, E. coli RNase P holoenzyme (M1 P RNA + rnpA protein) (UniProt P0A7Y8)
T1 sequence: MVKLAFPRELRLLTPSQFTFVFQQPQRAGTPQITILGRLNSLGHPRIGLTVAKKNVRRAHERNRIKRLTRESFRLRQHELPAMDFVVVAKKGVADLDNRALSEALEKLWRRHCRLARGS
Assay: relative kcat/Km (krel) vs genomic leader AAAGAU (relative (reference leader = 1)); higher = faster RNase P cleavage
Protocol: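 HTS-Kin: a pool of ptRNA-Met (21C construct) with all 4096 combinations of 5' leader nucleotides N(-6) to N(-1) was processed in vitro by E. coli RNase P (P RNA + rnpA/C5 protein) under multiple-turnover conditions at 37 C, pH 8, 17.5 mM MgCl2. Residual substrate was Illumina-sequenced at several fractions reacted, and relative kcat/Km (krel) was computed by internal competition kinetics, calibrated to the genomic leader (AAAGAU = 1). The listed hexamer is the varied N(-6)..N(-1) leader (DNA letters), and it sits between a fixed 5' stem-loop flank (GCAUGCACGAAAGUGCGUGCUAUGAA) and the mature tRNA-Met starting GGCUACGUAGCUCAGUUGG. Two technical replicates are averaged.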

[1] = fraction of substrate reacted: ~9-10% (9.79% repeat 1, 9.1% repeat 2)
[2] = fraction of substrate reacted: ~13-16% (15.68% repeat 1, 13.17% repeat 2)
[3] = fraction of substrate reacted: ~26-29% (28.66% repeat 1, 26.4% repeat 2)

| Sequence | relative kcat/Km [1] | relative kcat/Km [2] | relative kcat/Km [3] |
| --- | --- | --- | --- |
| AATTAA | 2.86 ± 2 | 3.37 ± 0.39 | 4.73 ± 1.6 |
| CTACTC | 2.13 ± 1.3 | 1.61 ± 0.43 | 2.14 ± 0.28 |
| GCTGAT | 1.1 ± 0.57 | 1.1 ± 0.49 | 0.636 ± 0.14 |
| AGCAGC | 2.23 ± 0.55 | 2.28 ± 0.13 | 3.24 ± 0.54 |
| TACATC | 3.03 ± 0.57 | 4.44 ± 0.76 | 6.8 ± 2.7 |
| TCCTAG | 2.56 ± 0.72 | 3.4 ± 0.46 | 6.01 ± 2.7 |
| CTATGT | 0.766 ± 0.47 | 1.38 ± 0.98 | – |
| TTCTCG | 2.16 ± 1.3 | 2.86 ± 0.45 | 4.91 ± 1.5 |
| TAAAGG | – | – | 0.833 ± 0.34 |
| CACAAC | 3.95 ± 1.3 | 4.05 ± 0.63 | 6.36 ± 2.1 |
| CTTCAA | 3.2 ± 2.3 | 3.11 ± 0.12 | 3.96 ± 1.1 |
| TGCTAA | 2.19 ± 0.95 | 2.88 ± 0.23 | 3.74 ± 1.1 |
| TTGCAG | – | – | 1.37 ± 0.19 |
| ATCGAT | 1.99 ± 0.67 | 3 ± 0.7 | 3.36 ± 1.2 |
| TACACA | 3.05 ± 1.1 | 3.7 ± 0.067 | 5.53 ± 2.6 |
| TTTTAC | 3.74 ± 1.1 | 4.76 ± 1.2 | 7.2 ± 3.2 |
| ACCGTA | 2.19 ± 0.39 | 2.54 ± 0.21 | 4.07 ± 1.4 |
| CCGACA | 0.997 ± 0.31 | – | 0.842 ± 0.8 |
| CTCCAT | 4.25 ± 0.86 | 5.67 ± 1.3 | 8.48 ± 4 |
| AGGGGG | – | – | 1.11 ± 1 |
| ACGCAC | 1.83 ± 0.3 | 2.12 ± 0.95 | 3.59 ± 1.2 |
| GCTAGA | 1.329 ± 0.007 | 1.71 ± 0.21 | 2.45 ± 0.62 |
| GACGCC | 3.241 ± 0.028 | 4.62 ± 1.3 | 6.69 ± 2.6 |
| AACTGA | 2.11 ± 1.8 | 1.88 ± 0.34 | 3.9 ± 0.84 |
| CAGTCA | 1.56 ± 0.78 | 1.64 ± 1.4 | 2.56 ± 1.5 |
| GCGAAT | 0.964 ± 0.25 | 1.54 ± 0.49 | 2.09 ± 0.45 |

| Sequence | relative kcat/Km [1] | relative kcat/Km [2] | relative kcat/Km [3] |
| --- | --- | --- | --- |
| TGCCAA | 3.18 ± 1.1 | 2.55 ± 0.62 | 4.09 ± 1 |
| GACGCG | – | 0.59 ± 0.14 | 2.38 ± 0.093 |
| CGACCC | – | 0.175 ± 0.13 | 1.47 ± 0.038 |
| CCCAAC | 2.26 ± 0.55 | 2.15 ± 0.29 | 3.75 ± 1.1 |
| ATTCCA | 2.17 ± 0.89 | 2.11 ± 0.63 | 1.93 ± 0.82 |
| GTCTCA | 3.83 ± 1.2 | 5.79 ± 0.43 | 7.71 ± 2.8 |
| ATCAAA | 3.96 ± 1.9 | 5.34 ± 0.78 | 7.44 ± 3.2 |
| CTTAAG | 1.2 ± 0.59 | 1.63 ± 0.79 | 2.28 ± 0.23 |
| CACGCT | 1.83 ± 0.24 | 2.25 ± 0.6 | 3.03 ± 0.94 |
| GTCAAC | 4.47 ± 1.7 | 5.05 ± 1.3 | 7.94 ± 3.1 |
| GTATAT | 3.56 ± 1.5 | 4.99 ± 0.35 | 7.89 ± 3.5 |
| TTCGTG | – | 0.287 ± 0.27 | 2.01 ± 0.17 |
| TAATGG | 0.461 ± 0.18 | – | – |
| GACAAT | 3.33 ± 1.5 | 3.55 ± 1.1 | 5.83 ± 2.4 |
| CTTTAG | 2.44 ± 1.3 | 2.14 ± 0.24 | 3.51 ± 0.57 |
| AGCACC | 2.38 ± 0.45 | 2.12 ± 1.5 | 3.05 ± 1.8 |
| TTCCGT | – | 2.19 ± 1.9 | 2.5 ± 1.8 |
| AGCTTT | 2.79 ± 1.2 | 2.71 ± 0.49 | 4.09 ± 1.6 |
| GTCCAG | 2.58 ± 1 | 2.9 ± 0.5 | 5.48 ± 2 |
| GACATT | 3.42 ± 0.26 | 4.33 ± 1.3 | 6.4 ± 3.1 |
| TGCTTT | 2.25 ± 0.41 | 2.232 ± 0.0079 | 3.45 ± 1.3 |
| GTCACT | 3.36 ± 0.97 | 3.29 ± 0.15 | 6.31 ± 2.5 |
| ATCGCT | 2.5 ± 0.7 | 2.34 ± 0.31 | 3.27 ± 0.6 |
| GTCTCG | 2.29 ± 1.9 | 2.35 ± 0.054 | 4.3 ± 1.1 |
| GTTACA | 1.9 ± 0.82 | 2.16 ± 0.12 | 3.09 ± 1.2 |
| TACTAC | 5.21 ± 2 | 6.73 ± 1.9 | 9.59 ± 4 |
